Shown are actives, neighbours in structure and some others; about 1.5% of the full set was active somewhere.
Myeloid diff 2 = myeloid differentiation induction. ER-HoxA9 myeloid progenitors, lysozyme-GFP differentiation, flow cytometry. 360,000 compounds, 1% hits. AID 624256. calls only at 10 µM;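 active = normalized GFP-positive differentiation at or above the plate's own cutoff, the solvent-only control mean plus 3 SD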;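 note: cells exposed to compound for four days before flow analysis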
TLR4-MyD88 BLA = blocks binding of human TLR4 to MyD88. O00206+Q99836. inhibition, % at 8.4 µM. HeLa CL3-4 TLR4/MyD88 BLA complementation, FRET ratio. 200,000 compounds, 0.18% hits. AID 861; in the data active = inhibition above about 25%
Target sequence (O00206 whole entry, looked up): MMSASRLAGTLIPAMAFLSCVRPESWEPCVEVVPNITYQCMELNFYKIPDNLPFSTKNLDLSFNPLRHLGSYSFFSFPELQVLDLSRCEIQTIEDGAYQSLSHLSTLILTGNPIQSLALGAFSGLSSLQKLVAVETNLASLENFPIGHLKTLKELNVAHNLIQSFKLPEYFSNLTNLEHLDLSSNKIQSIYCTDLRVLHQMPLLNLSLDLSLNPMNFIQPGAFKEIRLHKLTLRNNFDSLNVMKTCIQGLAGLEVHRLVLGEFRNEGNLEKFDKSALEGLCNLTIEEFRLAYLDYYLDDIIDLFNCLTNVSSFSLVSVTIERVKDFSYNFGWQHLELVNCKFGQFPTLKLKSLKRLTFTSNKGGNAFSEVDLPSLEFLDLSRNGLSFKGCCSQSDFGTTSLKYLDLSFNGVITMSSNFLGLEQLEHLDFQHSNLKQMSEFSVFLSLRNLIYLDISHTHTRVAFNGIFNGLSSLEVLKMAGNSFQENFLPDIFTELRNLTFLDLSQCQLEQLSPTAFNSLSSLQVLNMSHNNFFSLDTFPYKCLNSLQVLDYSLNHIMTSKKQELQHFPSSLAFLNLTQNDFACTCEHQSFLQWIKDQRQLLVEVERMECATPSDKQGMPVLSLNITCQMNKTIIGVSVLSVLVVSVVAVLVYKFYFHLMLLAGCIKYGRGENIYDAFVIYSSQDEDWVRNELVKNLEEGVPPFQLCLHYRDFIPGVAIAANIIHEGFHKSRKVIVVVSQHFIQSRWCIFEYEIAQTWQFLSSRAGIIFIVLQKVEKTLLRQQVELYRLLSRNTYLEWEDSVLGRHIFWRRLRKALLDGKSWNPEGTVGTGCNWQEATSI
Target sequence (Q99836 whole entry, looked up): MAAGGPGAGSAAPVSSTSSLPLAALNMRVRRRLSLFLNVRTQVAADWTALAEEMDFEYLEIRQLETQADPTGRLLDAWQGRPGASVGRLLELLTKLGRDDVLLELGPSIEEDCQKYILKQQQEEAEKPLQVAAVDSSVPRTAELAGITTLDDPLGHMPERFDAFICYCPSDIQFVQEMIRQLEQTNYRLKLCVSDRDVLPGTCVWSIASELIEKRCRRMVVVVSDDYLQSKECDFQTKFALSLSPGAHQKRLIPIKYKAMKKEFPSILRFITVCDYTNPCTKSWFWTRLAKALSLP
TLR9-MyD88 block = inhibitors of human TLR9-MyD88 binding | AID 504734 | 340,000 compounds, 0.21% hits | inhibition, % at 4.98 µM | CHO BLA complementation TLR9-MyD88, CCF4 FRET ratio;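 active = inhibition above the mean over all tested compounds plus 3 SD, cut at about 21% in these data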
NOD2-RIPK2 inh = NOD2-RIPK2 protein interaction inhibition | CHO BLA complementation NOD2-RIPK2, CCF4 ratio | inhibition, % at 4.98 µM | 360,000 compounds, 0.38% hits | AID 624267; in the data active = inhibition above about 21%
Myeloid diff CP1 = promotes myeloid progenitor differentiation. shares compounds with Myeloid diff 2. ER-HoxA9 myeloid progenitors, GFP/Mac1 double-positive flow. calls only. 2,300 compounds, 2% hits;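 active = share of green or green-and-red cells above 9 and 9% in run 1 or 4 and 3% in run 2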
GFP autofluor = counter-screen for myeloid differentiation promoters: compound fluorescence; shares compounds with Myeloid diff 2; ER-HoxA9 myeloid progenitors, no estrogen, GFP autofluorescence flow cytometry; vehicle wells 0%, positive control 100%; fluorescence response, % (no concentration beside the values); 2,300 compounds, 7.4% hits; AID 651707;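 active = over 5% cells positive for green fluorescent reporter, or over 2% positive for both it and APC stain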
Calls only; – = inactive; ? = inconclusive; · = no result given; + = active, no number.

SMILES	Myeloid diff 2	TLR4-MyD88 BLA	TLR9-MyD88 block	NOD2-RIPK2 inh	Myeloid diff CP1	GFP autofluor
Cc1ccc(S(=O)(=O)C[C@@H]2OC[C@H](C(C)C)N2S(=O)(=O)c2ccc(C)cc2)cc1	–	·	·	–	·	·
CCOC(=O)/C(=C\c1ccc(N2CCC(c3ccccc3)=N2)cc1)C(C)=O	–	·	–	–	·	·
O=C(CN1CCCCCC1)Nc1ccccc1F	+	–	–	–	–	–
Cc1ccc(C2=NN(S(C)(=O)=O)C(c3cccs3)C2)cc1 (stereo not given)	–	–	–	–	–	–
COc1ccc(Br)c(-c2nc(CS(=O)(=O)c3ccc(F)cc3)no2)c1	–	·	–	–	–	–
COCCNc1nc(-c2ccccc2F)c2sc(-c3ccccc3)cc2n1	–	·	·	–	·	·
O=C(CC1CC1)Nc1ccc2c(c1)[C@H]1C[C@H](CC(=O)N3CCc4ccccc4C3)O[C@@H](CO)[C@H]1O2	–	·	–	–	·	·
COc1cccc(CCN2C(=O)CCC3=C2CCC3=O)c1	–	·	·	–	·	·
O=C(NCCc1ccccc1)C(=O)NCC1CCCN1S(=O)(=O)c1ccccc1 (stereo not given)	+	·	–	–	–	–
CCCOc1cc(N)ccc1C(=O)OCCN(CC)CC	–	·	–	–	·	·
C[C@H](O)[C@@H]1C(=O)N2CCc3c([nH]c4ccccc34)[C@@H]2C[C@@H]1N(C)C(=O)c1cc(Cl)cc(Cl)c1	–	·	·	–	·	·
CC(C)(C)OC(=O)N(CC1CCNCC1)C(=O)c1[nH]c(C(F)(F)F)nc1-c1ccccc1	–	·	·	–	·	·
COc1ccc(C(NC(=O)C2CCN(CCOc3ccccc3)CC2)c2ccccn2)cc1 (stereo not given)	–	·	·	–	·	·
O=C1NC2(CCCCC2)C(=O)N1/N=C/c1ccc(O)cc1O	+	–	–	–	–	–
C=C1C(=O)OC2CC1C(OC(C)=O)CC(C)=CCCC(C)=CCCC2(C)O (stereo not given)	?	·	·	–	·	·
Cc1ccc([C@H]2N[C@]3(CCCN(Cc4ccc(Br)cc4)C3=O)[C@H]3C(=O)N(Cc4ccccc4)C(=O)[C@@H]23)cc1	–	·	–	–	·	·
Cc1c(C(=O)O)sc2nc3n(c(=O)c12)CCCCC3	–	–	–	–	·	·
COc1ccccc1/C=C/C1(C(=O)NC2CCCC2)CC(=O)N1c1ccccc1 (stereo not given)	+	·	–	–	–	–
Cc1ccc(CC(CC(=O)O)C(=O)NC2CCCCC2)cc1 (stereo not given)	+	–	–	–	–	–
CC1=C(C(=O)N2CCCCCC2)CC(CC(=O)NCCCCc2ccccc2)C(=O)N1Cc1ccccc1 (stereo not given)	–	·	·	–	·	·
Cc1nnc(N2C(=O)C(O)=C(C(=O)c3ccco3)C2c2ccc(F)cc2)s1 (stereo not given)	–	–	–	–	·	·
CCS(=O)(=O)Nc1ccc(-c2cc(-c3ccccc3)c3cc(C)ccc3n2)cc1	–	–	–	–	–	–
C#CCOCCOCCOCCNc1nc(N2CCOCC2)nc(N2CCN(C(=O)[C@H]([C@@H](C)CC)n3cc(CCCCN)nn3)CC2)n1	+	–	–	–	–	–
Cc1ccnc(S(=O)(=O)Cc2ccc([N+](=O)[O-])cc2)n1	–	·	–	–	–	–
COc1ccc(OCC(=O)NC(=S)Nc2ccc3c4c(cccc24)CC3)cc1	–	–	–	–	·	·
SMILES	Myeloid diff 2	TLR4-MyD88 BLA	TLR9-MyD88 block	NOD2-RIPK2 inh	Myeloid diff CP1	GFP autofluor
CSCCC(C(=O)Nc1c(C)cccc1C)n1c(COc2ccc(C)cc2)nc2ccccc21 (stereo not given)	–	·	·	–	·	·
CCOC(=O)c1nc2cc3n(c(C)c-2c1C)C(C)C(C)=C3C (stereo not given)	–	–	–	–	·	·
CCC1NC(=O)c2cc3ccccc3cc2-n2c1nc1cc(OC)c(OC)cc1c2=O (stereo not given)	–	·	–	–	·	·
COc1ccc(CNCc2cc(Cl)ccc2O)cc1	–	·	–	–	–	–
COc1ccc(Oc2nc(-c3ccccn3)ncc2OC)cc1	–	–	–	–	·	·
CCc1cccc(C)c1NC(=O)COC(=O)c1c2c(nc3ccccc13)/C(=C\c1cccs1)CCC2	–	–	–	–	·	·
Nc1nc2cc3c(cc2cc1C(=O)NCc1ccc(F)cc1)OCO3	+	·	·	–	–	–
CC(=O)NC(C)(c1ccccc1)c1nc(-c2cc(F)cc(F)c2)cs1 (stereo not given)	–	·	·	–	·	·
Cc1ccc(/C=[N+](/C)[O-])cc1	–	–	–	–	–	–
Cc1ccc(-c2cn3cccc(C)c3n2)cc1	–	–	–	–	·	·
CC#CCN1c2ccccc2[C@]23C[C@@H](C(=O)OC)N(C(=O)NC4CCCCC4)C2=NC(C(=O)OC)=C(C(=O)OC)[C@H]13	–	·	–	–	–	–
COc1ccccc1CC1(C)NC(=O)N(CC(=O)N2CCc3ccccc3C2)C1=O (stereo not given)	–	–	–	–	–	–
COc1ccc(-c2cc3ccccc3n2CC(O)CN2CCC(C)CC2)cc1 (stereo not given)	–	–	–	–	–	–
O=C(O)c1ccc(-c2ccc(O)c(F)c2)cc1	–	–	–	–	–	–
O=C(Nc1nc2ccccc2s1)C1CCCO1 (stereo not given)	–	–	–	–	·	·
c1ccc(OCCSc2nnc3sc4ccccc4n23)cc1	–	–	–	–	–	–
N#C/C(=C/c1ccco1)C(N)=S	–	·	–	–	·	·
CC(=O)N1CCc2cc(S(=O)(=O)C(C)CC(=O)NCc3ccco3)ccc21 (stereo not given)	–	·	–	–	·	·
CCc1nc2ccc(C(=O)Nc3cc(-c4ccccc4)ccc3OC)cn2c1N(C)C(=O)c1cccc(OC)c1	–	·	·	–	·	·
C=CCC(NC(=O)N(C)C)(C(=O)OC)C(C)O (stereo not given)	–	·	·	–	·	·
CC(C)CC(c1nnnn1C1CCCC1)N1CCN(C(=O)c2ccco2)CC1 (stereo not given)	+	–	–	–	–	–
COC(=O)[C@]12CCCCC=C1N(CCc1ccc(OC)c(OC)c1)C(=O)[C@H](CC(=O)N1CCC(c3ccccc3)CC1)C2	–	·	·	–	·	·
CCOC(=O)Cc1csc(NC(=O)CC)n1	–	–	–	–	·	·
CCCC(c1nnnn1C(C)(C)C)N1CCN(C(=O)c2ccco2)CC1 (stereo not given)	+	–	–	–	–	–
Cc1c(C(=O)O)sc2nc3n(c(=O)c12)CCC(C)CC3 (stereo not given)	+	–	–	–	–	–
O=C(NCc1ccc2c(c1)OCO2)c1nnc(Cc2ccc(F)cc2)o1	–	–	–	–	·	·
CN(c1cccc(F)c1)c1cc2c(c3c1ccn3C)C1CCC2O1 (stereo not given)	–	·	·	–	·	·
COc1ccc(CCNS(=O)(=O)c2cccc(F)c2)cc1OC	–	–	–	–	–	–
C#CCOCCOCCOCCNc1nc(N2CCN(C(=O)[C@H]([C@@H](C)CC)n3cc([C@@H](N)CO)nn3)CC2)nc(N2CCN(C(=O)[C@H](Cc3ccc(O)cc3)n3cc([C@@H](N)C(C)CC)nn3)CC2)n1 (stereo not given in full)	–	–	–	–	–	–
COc1ccc(CNC2C[C@H]3CCCC(=O)N4CC[C@@H](C2)[C@@H]34)cc1 (stereo not given in full)	–	·	–	–	·	·
